Assay outcomes: PubChem, National Center for Advancing Translational Sciences (NCATS)
Sampled rows, rich in hits. Any-hit rate of the full collection: about 10%.
Gal4-VP16 FLuc: Gal4-VP16 reporter inhibition counter-screen. 310,000 tested, 3.5% active. AID 2546. Potency, µM (titrated, usually from 53.6 µM), for the others: at the top dose activity, negative = inhibition, actives largely listed as inhibitors. Drosophila S2 Gal4-VP16 UAS-luciferase, luminescence, 20 h;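 also: Gal4-VP16 expression switched on by copper sulfate through the metallothionein promoter; % is scaled to controls: 0 for no effect and ±100 for the full control effect; nearly all actives have a fitted effect of over 50% in size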
SW480 rerep: inducers of DNA re-replication in SW480 colon cancer cells | SW480 DNA re-replication, Hoechst DNA content imaging, 48 h | Potency, µM (highest dose often 46.1 µM), for inactives: at the highest dose re-replication activation, hits mostly activators | 340,000 tested, 1.8% active | AID 624297; also: % of control where 0% means no effect; nearly all actives have a fitted effect of over 55% in size
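DNA re-replication was detected as more nuclei of elevated Hoechst intensity after 48 hr exposure to compound (23 nL pinned per well of 250 cells).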
ELG1 DNA repair: ELG1-dependent DNA repair inhibition | Potency, µM (series often up to 46.1 µM), without a hit: top-dose activity change, negative = inhibition, hits mostly inhibitors | 330,000 tested, 2.3% active | AID 504467 | HEK293T ELG1-luciferase reporter, luminescence, 16 h; DNA damage induced by 5-fluorouridine; also: % is scaled to controls: 0 for no effect and ±100 for the full control effect; nearly all actives have a fitted effect of over 55% in size
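In this reporter screen, reduction of luminescence relative to DMSO vehicle indicated activity. Compounds and 5-fluorouridine were added together to 2,000 cells per well, incubated for 16 hr at 37 °C, then developed with ONE-Glo.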
MCF10A rerep: inducers of DNA re-replication in MCF 10A breast cells; MCF 10A DNA re-replication, Hoechst nuclear intensity, 48 h; Potency, µM (highest dose often 46.1 µM), inactives show at the highest dose activity, positive = re-replication, actives largely listed as activators; 350,000 tested, 2.9% active; AID 624296; also: % of control where 0% means no effect; nearly all actives have a fitted effect of over 50% in size
RORgamma inh: inhibitors of mouse ROR gamma transcriptional activity; Drosophila S2 Gal4-RORgamma UAS-luciferase reporter, 20 h; Potency, µM (titrated, usually from 53.6 µM), inactives show at the highest dose activity change, negative = inhibition, most hits filed as inhibitors; 310,000 tested, 5.4% active; P51450; AID 2551; also: % is scaled to controls: 0 for no effect and ±100 for the full control effect; nearly all actives have a fitted effect of over 60% in size
Target sequence (P51450 whole entry, looked up, the tested form may be a part): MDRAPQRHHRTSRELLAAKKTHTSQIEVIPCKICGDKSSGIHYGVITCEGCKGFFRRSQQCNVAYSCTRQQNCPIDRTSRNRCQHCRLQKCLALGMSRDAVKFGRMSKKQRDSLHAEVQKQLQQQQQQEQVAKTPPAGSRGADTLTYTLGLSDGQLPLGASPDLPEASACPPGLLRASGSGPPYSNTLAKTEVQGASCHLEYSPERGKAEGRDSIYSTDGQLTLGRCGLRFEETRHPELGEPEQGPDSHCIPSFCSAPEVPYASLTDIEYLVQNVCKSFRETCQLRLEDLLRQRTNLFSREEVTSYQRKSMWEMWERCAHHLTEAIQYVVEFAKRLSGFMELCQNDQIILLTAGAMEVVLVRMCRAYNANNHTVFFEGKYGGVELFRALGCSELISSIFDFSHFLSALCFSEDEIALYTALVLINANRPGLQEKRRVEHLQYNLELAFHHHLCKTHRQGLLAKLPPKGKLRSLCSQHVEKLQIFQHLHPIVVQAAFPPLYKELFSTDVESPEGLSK
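Luminescence from a UAS-regulated Photinus luciferase reporter in stably transfected Drosophila Schneider cells is measured; decreased signal marks ROR gamma inhibition. Fusion expression is induced by 700 uM copper sulfate for 20 hr.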
Active calls of the source: *; ? = inconclusive; / = not tested or not shown; ! = not active in a repeat. Calls follow the shape of the dose curve; as a rule, active = well fitted curve in the direction sought with a large enough effect; inconclusive = small, poorly fitted or top-dose-only effect, or another doubt; inactive = no such curve, though single readings can be large; an effect the other way counts as inactive or inconclusive. Potency is read from the fitted curve at half-maximal effect.

SMILES	Gal4-VP16 FLuc	SW480 rerep	ELG1 DNA repair	MCF10A rerep	RORgamma inh
c1c[nH]cn1	7%	/	/	/	8%
CCOc1ccc(-c2csc3nc[nH]c(=O)c23)cc1	-8%	-4%	?	-11%	-6%
CN1CCN(C(=O)CCCN2C(=O)/C(=C/c3ccccc3)SC2=S)CC1	-4%	?	-28%	?	-15%
COC(=O)C(=O)C/C(=N/Nc1ncnc2ccccc12)c1ccc(Cl)cc1	?	9%	2%	12%	11µM*
CC(=O)Cc1nsc(NC(=O)c2cccc(F)c2)n1	-6%	-87%	?	-1%	29%
CCCCN(C)C(=O)c1cc2cc([N+](=O)[O-])cc(OC)c2oc1=O	5%	-6%	6%	0%	-4%
O=[N+]([O-])c1ccc(Sc2nnnn2-c2ccccc2)c(Cl)c1	4%	?	4%	4.1µM*	?
C=CCNc1nc(-c2cccc(OC)c2O)nc2ccccc12	0%	4%	?	23µM*	-2%
O=S1(=O)CCOC[C@H](c2ccccc2)N1Cc1cccc(F)c1	-16%	-9%	26%	30%	-7%
COc1cccc(N(CC(=O)N2CCCCCC2)S(C)(=O)=O)c1	-8%	-11%	5%	0.82µM*	-26%
Cc1cccc(NC(=O)/C=C/c2ccc(Cl)cc2)n1	7.1µM*	/	?	0%	1.6µM*
Cc1cc(C)nc(NNC(=O)c2ccccc2O)n1	3%	?	-2%	9%	11µM*
Cc1cc(C(=O)N/N=C/c2cc([N+](=O)[O-])ccc2O)c2ccccc2n1	4.5µM*	16µM*	-29%	13%	2.8µM*
COc1ccc(S(=O)Cc2ccc(C(=O)NCc3cccc(OC)c3)o2)cc1 (centres undefined)	-3%	?	3%	-3%	8%
Cc1[nH]nc2oc(=O)c(CCO)c(C)c12	0%	16µM*	10%	?	3%
CCOc1ccc(CCNC(=O)COC(=O)c2c(C)nn(-c3ccccc3)c2C)cc1OCC	1%	-2%	-18%	2%	32%
Cc1ccccc1C(=O)Nc1nnc(-c2ccncc2)o1	5µM*	-4%	-14%	0%	2.8µM*
Cc1nc(SCC(=O)N2c3ccccc3NC(=O)CC2C)c2c(C)c(C)sc2n1 (centres undefined)	/	-20%	-21%	?	/
Cc1ccc(NS(=O)(=O)c2cc(C(=O)NCc3ccncc3)ccc2C)cc1	0%	0%	-13%	-21%	7%
C[C@H](NC(=O)c1nc[nH]c1C(=O)NCCCCCNC(=O)OC(C)(C)C)c1ccccc1	/	-6%	?	19%	/
COc1ccc(OC)c(C2=Nn3c(nnc3-c3ccccc3C)SC2)c1	-7%	/	/	/	-4%
CC(C)OC(=O)c1ccc(NC(=O)C2C3CC4OC(=O)C2C4C3)cc1 (centres undefined)	-4%	0%	?	-10%	?
COc1c(-c2ccc(O)c(O)c2)oc2cc(O)cc(O)c2c1=O	11µM*!	?	?	16%	?
CCOC(=O)c1c(C)nc2sc(C(=O)Nc3ccc(C(C)=O)cc3)c(N)c2c1-c1ccc(OC)cc1	-8%	2.3µM*	-21%	26%	-13%
Cc1cc(Sc2ncnc(N)c2[N+](=O)[O-])ncn1	4.5µM*	?	?	2.9µM*	3.5µM*
SMILES	Gal4-VP16 FLuc	SW480 rerep	ELG1 DNA repair	MCF10A rerep	RORgamma inh
CCc1cc(=O)oc2cc3occ(C)c3cc12	-2%	4%	-19%	0%	1%
CCOC(=O)c1ccc(NC(=O)c2nc[nH]c2C(=O)NCC(=O)OC(C)(C)C)cc1	16µM*	-1%	-15%	14%	7.1µM*
CCn1c(SCc2ccc(Cl)cc2)nc2nc3c(cc2c1=O)CCCC3	?	2%	?	?	13µM*
Cc1ccc(CSc2nnc(SCC(=O)N/N=C/c3c[nH]c4ccccc34)s2)cc1	?	?	?	13µM*	-37%
C[C@@H]1C(=O)NC2=Nc3cccc(Cl)c3CN21	-1%	-21%	/	4%	-1%
Cc1onc(-c2ccccc2)c1C(=O)Nc1nnc(-c2ccncc2)s1	2%	0%	1%	0%	7%
COc1cccc(NC(=S)NCc2cccnc2)c1	-3%	7%	1%	?	19%
COc1ccc(NC(=S)Nc2cc(C)ccn2)c(OC)c1	3.2µM*	?	?	2%	6.3µM*
